RORg inh – inhibitors of mouse ROR gamma transcriptional activity; P51450; Drosophila S2 Gal4-RORgamma UAS-luciferase reporter, 20 h; Potency, µM (doses to about 53.6 µM), for inactives: at the top dose activity change, negative = inhibition, usual class: inhibitors; actives 5.4% (n = 310,000); AID 2551; further: potency means the concentration at half of the fitted maximal effect; on the % scale 0 is the no-effect control and ±100 the full control effect; nearly all actives have a fitted effect of over 60% in size
Target sequence (P51450 whole entry, looked up, the tested form may be a part): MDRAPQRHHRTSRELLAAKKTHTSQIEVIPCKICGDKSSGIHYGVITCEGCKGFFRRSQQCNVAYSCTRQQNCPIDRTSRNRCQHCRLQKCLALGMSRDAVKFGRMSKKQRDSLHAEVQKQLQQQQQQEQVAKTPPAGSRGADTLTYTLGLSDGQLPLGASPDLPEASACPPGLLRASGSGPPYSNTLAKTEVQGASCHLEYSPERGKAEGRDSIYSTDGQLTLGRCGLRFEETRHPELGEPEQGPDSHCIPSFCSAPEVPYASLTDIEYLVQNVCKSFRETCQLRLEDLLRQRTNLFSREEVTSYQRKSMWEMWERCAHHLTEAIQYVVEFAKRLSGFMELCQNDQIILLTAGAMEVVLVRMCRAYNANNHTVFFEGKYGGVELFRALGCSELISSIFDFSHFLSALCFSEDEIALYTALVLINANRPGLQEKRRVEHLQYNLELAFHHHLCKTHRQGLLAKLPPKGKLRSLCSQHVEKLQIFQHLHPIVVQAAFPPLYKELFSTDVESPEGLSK
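Schneider cells (Drosophila), stable Gal4 DBD–ROR gamma + UAS-luc; 1 hr cmpd preincubation; Cu2+ induction 700 uM final; 20 hr ambient; luminescence.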
SW480 rerep – induces DNA re-replication in SW480 colon adenocarcinoma cells; actives 1.8% (n = 340,000); SW480 DNA re-replication, Hoechst DNA content imaging, 48 h; Potency, µM (top dose mostly 46.1 µM), without a hit: at the top dose re-replication activation, most hits filed as activators; further: potency means the concentration at half of the fitted maximal effect; % of control where 0% means no effect; nearly all actives have a fitted effect of over 55% in size
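Per well, 250 cells were exposed to pinned compound for 48 hr. Nuclear DNA was visualised with Hoechst (40 min, 37 C) and total object intensity recorded by fluorescence scanning.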
VP16 counter – counter-screen for ROR gamma inhibitors: Gal4-VP16 reporter. Drosophila S2 Gal4-VP16 UAS-luciferase, luminescence, 20 h. Potency, µM (series often up to 53.6 µM), for inactives: top-dose activity, negative = inhibition, actives largely listed as inhibitors. actives 3.5% (n = 310,000). AID 2546;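 further: Gal4-VP16 expression switched on by copper sulfate through the metallothionein promoter; potency means the concentration at half of the fitted maximal effect; on the % scale 0 is the no-effect control and ±100 the full control effect; nearly all actives have a fitted effect of over 50% in size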
MCF10A rerep – induces DNA re-replication in MCF 10a normal breast cells; MCF 10A DNA re-replication, Hoechst nuclear intensity, 48 h; Potency, µM (titrated, usually from 46.1 µM), for the others: top-dose activity, positive = re-replication, usual class: activators; actives 2.9% (n = 350,000); further: potency means the concentration at half of the fitted maximal effect; % of control where 0% means no effect; nearly all actives have a fitted effect of over 50% in size
IL1B secr inh – inflammasome signaling inhibition, IL-1 beta readout; actives 4.7% (n = 360,000); THP-1 LPS/ATP IL-1B secretion, AlphaLISA, 16 h; stronger effect = lower value; activity change, % at 57.5 µM; in the data active means activity change below about -50%; inconclusive means mostly about -30% to -49%; further: on the % scale 0 is the no-effect control and ±100 the full control effect
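Secreted IL-1B measured by AlphaLISA bead assay after 16 h compound exposure of THP-1 cells; compounds (final up to 57.5 uM) added 1 h before LPS (250 ng/mL) and ATP (1.25 mM) stimulation; lower signal means less secretion.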
Active calls of the source: *; ? = inconclusive; nt = no result shown; [ ] = remark or other dose. Rows were chosen to be rich in hits. Some 11% of all compounds tested hit in one or more screens of this group. Unless noted, the call rests on the fitted dose curve; in most records, active means well fitted curve in the direction sought with a large enough effect; inconclusive means small, poorly fitted or top-dose-only effect, or another doubt; inactive means no such curve, though single readings can be large; an effect the other way counts as inactive or inconclusive.

SMILES	RORg inh	SW480 rerep	VP16 counter	MCF10A rerep	IL1B secr inh
CCOc1ccccc1NC(=O)C(=O)N/N=C/c1cc(Br)ccc1O	1.78µM*	0.82µM*	?	-9.7%	115.5
COc1ccccc1Nc1nnc(C)c(=O)[nH]1	-3.8%	-0.5%	1.0%	-3.2%	25.5
CC1=C(C(=O)N(C(C)C)C(C)C)CC(CC(=O)NCCc2ccccn2)C(=O)N1CCCN1CCCC1=O (stereo not given)	nt	nt	nt	nt	-9.4
O=C(CCCN1C(=O)/C(=C/c2ccccc2Cl)SC1=S)NNC(=O)c1ccccc1Cl	1µM*	-5.6%	2.82µM*	?	19.0
Cc1nc(C)c(C(=O)N/N=C/c2cc(Br)ccc2O)s1	3.16µM*	?	7.94µM*	?	118.6
Cc1cccc(NC(=S)NNC(=O)c2cccc([N+](=O)[O-])c2)c1	-31.7%	-6.1%	-13.5%	?	4.9
N#Cc1ccc2c(c1)N(CCCN1CCC(O)CC1)c1ccccc1S2	2.6%	6.9%	-1.3%	1.0%	nt
O=C(Cc1cccc2ccccc12)NCCOc1ccccc1F	23.7%	1.0%	2.5%	-2.6%	-83.6*
CN(C)c1ccc(C(=O)OCc2ccccc2)cc1	18.7%	-33.1%	3.9%	4.4%	-11.8
COc1ccc(/C=C/C(=O)C2CC2)cc1Cn1nc(C)c([N+](=O)[O-])c1C	17.8%	?	?	?	-110.1*
Cc1ccoc1C(=O)Nc1cccc2ccccc12	-0.4%	3.4%	?	-1.7%	-9.6
CC1=C(CC[C@@H](C)CO)OC2CC3C4CCC5CC(O)CCC5(C)C4CC(=O)C3(C)C12 (stereo not given in full)	nt	-6.3%	nt	?	-66.2*
O=S(=O)(c1ccccc1)N1CCCCC1CCc1ccccc1 (stereo not given)	nt	1.0%	nt	7.8%	-28.8
Cc1ccc(S(=O)(=O)N2[C@H](CC(=O)c3ccc(Cl)c(Cl)c3)OC[C@@H]2C)cc1	nt	nt	nt	nt	22.6
COc1ccccc1C(=O)NC(=S)Nc1ccc(N2CCN(C(=O)c3ccco3)CC2)cc1	-12.8%	-9.3%	10µM*	9.3%	?
Cc1ccc(NC(=S)NC2CCSc3ccccc32)cc1C (stereo not given)	3.55µM*	18.4µM*	3.98µM*	18.4µM*	-81.4*
Cc1cccc(OC(C)C(=O)Nc2ccccc2C(=O)N2CCCCC2)c1 (stereo not given)	-0.8%	11.2%	0.9%	?	-10.1
Cc1ccc(CN=C(N)Nc2nc(C)cc(C)n2)cc1	1.2%	14.6µM*	-2.0%	?	-52.1*
Cc1ccc(S(=O)(=O)N(C)C[C@@H]2OCc3cnnn3CCCC(=O)N([C@@H](C)CO)C[C@@H]2C)cc1	nt	nt	nt	nt	-16.3
CC(=O)C1=CCC(c2ccccc2)N(S(=O)(=O)c2ccccc2)C1 (stereo not given)	nt	nt	nt	nt	-1.2
Cc1ccc2[nH]c(=S)cc(C)c2c1	15.8µM*	-18.8%	?	-0.4%	-2.8
CC(=O)N1CCN(c2ccc(NC(=O)c3cc(Cl)ccc3Cl)cc2)CC1	12.1%[1.91 µM]	13.9%	-15.3%	24.4%	-62.8*
Cc1ccc(-n2c(SCC(=O)N/N=C/c3ccc(C)s3)nnc2-c2ccccc2)cc1	?	11.7%	-96.6%	0.0%	-57.1*
CC(=O)c1ccc(OCCCC(=O)NNC(=O)c2ccccn2)cc1	nt	56.5%	nt	5.0%	138.2
O=C(NC(=S)Nc1ccc(N2CCN(C(=O)c3ccccc3)CC2)cc1)c1cccs1	5.62µM*	-3.4%	?	?	-59.5*
SMILES	RORg inh	SW480 rerep	VP16 counter	MCF10A rerep	IL1B secr inh
COc1ccc(S(=O)(=O)Nc2cc(OC)cc3cccnc23)cc1	2.51µM*	nt	?	nt	nt
O=C(Cn1cc(C(=O)C(=O)N2CCOCC2)c2ccccc21)Nc1cccc(C(F)(F)F)c1	nt	nt	nt	nt	-17.4
C[C@@H]1CN([C@@H](C)CO)C(=O)c2cc(NC(=O)C3CCCCC3)ccc2O[C@@H](C)CCCCO[C@@H]1CN(C)Cc1ccncc1	nt	nt	nt	nt	-4.1
OCCNc1c2ccccc2nc2c(F)c(F)c(F)c(F)c12	10µM*	13µM*	7.94µM*	?	-92.6*
CC(C)(C)C1=CC(=Nc2ccccc2N)C=C(C(C)(C)C)C1=O	-11.1%	?	4.8%	-6.5%	-113.1*
COCCNC(=O)C1(C)CCN(Cc2noc(-c3c(C)noc3C)n2)C1 (stereo not given)	nt	nt	nt	nt	31.6
O=C(/C=C/C(Cl)(Cl)Cl)Nc1ccc(Cl)cc1	nt	?	nt	?	-103.5*
CC(O)(c1cccc(F)c1)c1nc(-c2cc(F)cc(F)c2)cs1 (stereo not given)	nt	nt	nt	nt	-12.3
